# Data: PubChem BioAssay AID1159580 (chemical genetic matrix, 2015)
# Hit rate of the full screen: of about 5,500 compounds, about 2,000 (36%) were called active. Roughly 18% stayed inconclusive and do not appear here. This is one part of the list. A number with no mark means an inactive call. Cut-off read from the data, not from the text of the source: active = normalized growth mostly below about 0.91 (no sharp cut-off); inconclusive = no clear call, values can overlap the other calls; inactive = mostly above about 0.92.
# Assay: chemical genetic growth profiling, strain panel (AID 1159580);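 note: tested at 20 µM; growth read once vehicle control cultures reached saturation at 30 °C; 1 = growth at the plate median or of vehicle wells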
# Settings: S. cerevisiae deletion strains, growth OD
smiles,measurement,setting,value
CC(=O)OC1CC[C@@]2(C)C(CCC3C2CC[C@]2(C)C(C4=CC(=O)OC4)C(OC(C)=O)CC32O)C1 (stereo not given in full),normalized growth,"locus YAL013W, strain DEP1, stronger effect = lower value",0.988
same,normalized growth,"locus YAL021C, strain ccr4, stronger effect = lower value",0.989
same,normalized growth,"locus YAL026C, strain drs2, stronger effect = lower value",0.979
same,normalized growth,"locus YAL030W, strain snc1, stronger effect = lower value",0.998
same,normalized growth,"locus YBL061C, strain skt5, stronger effect = lower value",0.994
same,normalized growth,"locus YBR009C, strain hhf1, stronger effect = lower value",1
same,normalized growth,"locus YBR021W, strain FUR4, stronger effect = lower value",0.837 (active)
same,normalized growth,"locus YBR023C, strain chs3, stronger effect = lower value",0.995
same,normalized growth,"locus YBR171W, strain sec66, stronger effect = lower value",0.987
same,normalized growth,"locus YBR229C, strain ROT2, stronger effect = lower value",0.997
same,normalized growth,"locus YBR231C, strain swc5, stronger effect = lower value",0.979
same,normalized growth,"locus YBR279W, strain paf1, stronger effect = lower value",0.984
same,normalized growth,"locus YCL011C, strain gbp2, stronger effect = lower value",0.972
same,normalized growth,"locus YCL016C, strain dcc1, stronger effect = lower value",0.971
same,normalized growth,"locus YCL029C, strain bik1, stronger effect = lower value",1.01
same,normalized growth,"locus YCL069W, strain vba3, stronger effect = lower value",0.999
same,normalized growth,"locus YCR088W, strain abp1, stronger effect = lower value",0.999
same,normalized growth,"locus YDL005C, strain med2, stronger effect = lower value",0.972
same,normalized growth,"locus YDL035C, strain GPR1, stronger effect = lower value",1.01
same,normalized growth,"locus YDL040C, strain nat1, stronger effect = lower value",0.99
same,normalized growth,"locus YDL074C, strain BRE1, stronger effect = lower value",0.972
same,normalized growth,"locus YDL101C, strain DUN1, stronger effect = lower value",1
same,normalized growth,"locus YDL134C, strain PPH21, stronger effect = lower value",1.03
same,normalized growth,"locus YDL185W, strain tfp1, stronger effect = lower value",1.02
same,normalized growth,"locus YDL192W, strain arf1, stronger effect = lower value",1
same,normalized growth,"locus YDR001C, strain nth1, stronger effect = lower value",0.986
same,normalized growth,"locus YDR069C, strain doa4, stronger effect = lower value",0.942
same,normalized growth,"locus YDR101C, strain arx1, stronger effect = lower value",1.01
same,normalized growth,"locus YDR137W, strain rgp1, stronger effect = lower value",0.986
same,normalized growth,"locus YDR159W, strain sac3, stronger effect = lower value",1.03
same,normalized growth,"locus YDR162C, strain NBP2, stronger effect = lower value",1
same,normalized growth,"locus YDR195W, strain ref2",0.951
same,normalized growth,"locus YDR297W, strain sur2, stronger effect = lower value",0.989
same,normalized growth,"locus YDR318W, strain mcm21, stronger effect = lower value",0.992
same,normalized growth,"locus YDR334W, strain swr1, stronger effect = lower value",0.976
same,normalized growth,"locus YDR335W, strain msn5, stronger effect = lower value",0.978
same,normalized growth,"locus YDR388W, stronger effect = lower value",1.01
same,normalized growth,"locus YDR392W, strain spt3, stronger effect = lower value",1.01
same,normalized growth,"locus YDR502C, strain sam2, stronger effect = lower value",0.994
same,normalized growth,"locus YEL003W, strain gim4, stronger effect = lower value",0.988
same,normalized growth,"locus YEL037C, strain rad23, stronger effect = lower value",0.997
same,normalized growth,"locus YEL061C, strain CIN8 (second series), stronger effect = lower value",0.985
same,normalized growth,"locus YEL061C, strain CIN8, stronger effect = lower value",0.997
same,normalized growth,"locus YER015W, strain faa2, stronger effect = lower value",0.983
same,normalized growth,"locus YER016W, strain bim1, stronger effect = lower value",0.965
same,normalized growth,"locus YER110C, stronger effect = lower value",1.01
same,normalized growth,"locus YER111C, strain swi4, stronger effect = lower value",0.978
same,normalized growth,"locus YER155C, strain BEM2 (second series), stronger effect = lower value",1.01
same,normalized growth,"locus YER155C, strain BEM2, stronger effect = lower value",0.996
same,normalized growth,"locus YER167W, strain BCK2, stronger effect = lower value",0.997
same,normalized growth,"locus YFR010W, strain ubp6, stronger effect = lower value",1
same,normalized growth,"locus YGL078C, strain dbp3, stronger effect = lower value",1
same,normalized growth,"locus YGL086W, strain mad1, stronger effect = lower value",1
same,normalized growth,"locus YGL167C, strain pmr1, stronger effect = lower value",0.982
same,normalized growth,"locus YGL173C, strain kem1, stronger effect = lower value",0.987
same,normalized growth,"locus YGL227W, strain vid30, stronger effect = lower value",0.98
same,normalized growth,"locus YGL240W, strain doc1, stronger effect = lower value",0.99
same,normalized growth,"locus YGL248W, strain PDE1, stronger effect = lower value",0.995
same,normalized growth,"locus YGL253W, strain hxk2, stronger effect = lower value",0.964
same,normalized growth,"locus YGR135W, strain pre9, stronger effect = lower value",1.01
same,normalized growth,"locus YGR229C, strain SMI1, stronger effect = lower value",0.976
same,normalized growth,"locus YGR252W, strain gcn5, stronger effect = lower value",0.993
same,normalized growth,"locus YHR013C, strain ard1, stronger effect = lower value",0.943
same,normalized growth,"locus YHR027C, strain rpn1, stronger effect = lower value",0.97
same,normalized growth,"locus YHR079C, strain IRE1 (second series), stronger effect = lower value",1
same,normalized growth,"locus YHR094C, strain hxt1, stronger effect = lower value",1
same,normalized growth,"locus YHR129C, strain ARP1, stronger effect = lower value",1
same,normalized growth,"locus YHR142W, strain chs7, stronger effect = lower value",0.958
same,normalized growth,"locus YHR200W, strain rpn10, stronger effect = lower value",1.01
same,normalized growth,"locus YIL066C, strain RNR3, stronger effect = lower value",1.01
same,normalized growth,"locus YIL073C, strain SPO22, stronger effect = lower value",1.04
same,normalized growth,"locus YIL125W, strain kgd1, stronger effect = lower value",1.02
same,normalized growth,"locus YIR030C, strain dcg1, stronger effect = lower value",1
same,normalized growth,"locus YJL092W, strain hpr5, stronger effect = lower value",0.986
same,normalized growth,"locus YJL095W, strain BCK1 (second series), stronger effect = lower value",0.993
same,normalized growth,"locus YJL095W, strain BCK1, stronger effect = lower value",0.999
same,normalized growth,"locus YJL115W, strain asf1, stronger effect = lower value",0.959
same,normalized growth,"locus YJL129C, strain trk1, stronger effect = lower value",0.956
same,normalized growth,"locus YJL134W, strain LCB3, stronger effect = lower value",0.995
same,normalized growth,"locus YJL154C, strain vps35, stronger effect = lower value",0.975
same,normalized growth,"locus YJL164C, strain tpk1, stronger effect = lower value",1
same,normalized growth,"locus YJL166W, strain qcr8, stronger effect = lower value",0.957
same,normalized growth,"locus YJL168C, strain set2, stronger effect = lower value",1.01
same,normalized growth,"locus YJL187C, strain SWE1 (second series), stronger effect = lower value",0.99
same,normalized growth,"locus YJL187C, strain SWE1, stronger effect = lower value",0.982
same,normalized growth,"locus YJR075W, strain HOC1, stronger effect = lower value",0.997
same,normalized growth,"locus YKL009W, strain mrt4, stronger effect = lower value",1.01
same,normalized growth,"locus YKL068W, stronger effect = lower value",1.01
same,normalized growth,"locus YKL085W, strain MDH1 (second series), stronger effect = lower value",1.01
same,normalized growth,"locus YKL085W, strain MDH1, stronger effect = lower value",1.01
same,normalized growth,"locus YKL160W, strain elf1, stronger effect = lower value",0.975
same,normalized growth,"locus YKR001C, strain vps1, stronger effect = lower value",1.01
same,normalized growth,"locus YKR026C, strain gcn3, stronger effect = lower value",0.993
same,normalized growth,"locus YKR091W, strain srl3, stronger effect = lower value",0.974
same,normalized growth,"locus YLL001W, strain dnm1, stronger effect = lower value",0.998
same,normalized growth,"locus YLL026W, stronger effect = lower value",0.983
same,normalized growth,"locus YLL041C, strain sdh2, stronger effect = lower value",1
same,normalized growth,"locus YLR027C, strain aat2, stronger effect = lower value",0.983
same,normalized growth,"locus YLR039C, strain RIC1, stronger effect = lower value",1.02
same,normalized growth,"locus YLR058C, strain SHM2, stronger effect = lower value",1
same,normalized growth,"locus YLR102C, strain apc9, stronger effect = lower value",1.01
same,normalized growth,"locus YLR221C, strain rsa3, stronger effect = lower value",0.997
same,normalized growth,"locus YLR258W, strain gsy2, stronger effect = lower value",0.979
same,normalized growth,"locus YLR262C, strain YPT6 (second series), stronger effect = lower value",0.974
same,normalized growth,"locus YLR262C, strain YPT6, stronger effect = lower value",1.03
same,normalized growth,"locus YLR268W, strain sec22, stronger effect = lower value",1.01
same,normalized growth,"locus YLR320W, strain mms22, stronger effect = lower value",1.01
same,normalized growth,"locus YLR342W, strain FKS1 (second series), stronger effect = lower value",0.986
same,normalized growth,"locus YLR342W, strain FKS1, stronger effect = lower value",1.01
same,normalized growth,"locus YLR357W, strain rsc2, stronger effect = lower value",0.967
same,normalized growth,"locus YLR370C, strain arc18, stronger effect = lower value",0.974
same,normalized growth,"locus YLR371W, strain rom2, stronger effect = lower value",0.996
same,normalized growth,"locus YLR384C, strain iki3, stronger effect = lower value",0.971
same,normalized growth,"locus YLR418C, strain cdc73, stronger effect = lower value",1.03
same,normalized growth,"locus YML016C, strain PPZ1, stronger effect = lower value",1
same,normalized growth,"locus YML032C, strain rad52, stronger effect = lower value",1.01
same,normalized growth,"locus YML120C, strain ndi1, stronger effect = lower value",0.996
same,normalized growth,"locus YML124C, strain tub3, stronger effect = lower value",1.01
same,normalized growth,"locus YMR058W, strain fet3, stronger effect = lower value",0.977
same,normalized growth,"locus YMR078C, strain ctf18, stronger effect = lower value",1.02
same,normalized growth,"locus YMR125W, strain sto1, stronger effect = lower value",0.977
same,normalized growth,"locus YMR129W, stronger effect = lower value",0.981
same,normalized growth,"locus YMR205C, strain PFK2, stronger effect = lower value",0.994
same,normalized growth,"locus YMR223W, strain ubp8, stronger effect = lower value",1
same,normalized growth,"locus YMR231W, strain pep5, stronger effect = lower value",0.99
same,normalized growth,"locus YMR307W, strain GAS1, stronger effect = lower value",1.02
same,normalized growth,"locus YNL067W, strain RPL9B, stronger effect = lower value",1.01
same,normalized growth,"locus YNL071W, strain lat1, stronger effect = lower value",0.999
same,normalized growth,"locus YNL153C, strain GIM3, stronger effect = lower value",1
same,normalized growth,"locus YNL209W, strain ssb2, stronger effect = lower value",0.996
same,normalized growth,"locus YNL233W, strain BNI4, stronger effect = lower value",0.989
same,normalized growth,"locus YNL248C, strain rpa49, stronger effect = lower value",0.946
same,normalized growth,"locus YNL250W, strain rad50, stronger effect = lower value",1.02
same,normalized growth,"locus YNL271C, strain bni1, stronger effect = lower value",1.01
same,normalized growth,"locus YNL298W, strain CLA4, stronger effect = lower value",1.04
same,normalized growth,"locus YNL307C, strain MCK1, stronger effect = lower value",1.03
same,normalized growth,"locus YNL322C, strain KRE1 (second series), stronger effect = lower value",0.971
same,normalized growth,"locus YNR049C, strain mso1, stronger effect = lower value",0.959
same,normalized growth,"locus YNR052C, strain pop2, stronger effect = lower value",0.999
same,normalized growth,"locus YOL006C, strain TOP1, stronger effect = lower value",1.04
same,normalized growth,"locus YOL012C, strain htz1",0.875
same,normalized growth,"locus YOL147C, strain pex11, stronger effect = lower value",1.01
same,normalized growth,"locus YOR001W, strain rrp6, stronger effect = lower value",1.03
same,normalized growth,"locus YOR061W, strain CKA2, stronger effect = lower value",1.01
same,normalized growth,"locus YOR069W, strain VPS5, stronger effect = lower value",0.999
same,normalized growth,"locus YOR070C, strain gyp1, stronger effect = lower value",0.995
same,normalized growth,"locus YOR080W, strain dia2, stronger effect = lower value",0.973
same,normalized growth,"locus YOR083W, strain WHI5, stronger effect = lower value",0.977
same,normalized growth,"locus YOR106W, strain vam3, stronger effect = lower value",0.956
same,normalized growth,"locus YOR136W, strain idh2, stronger effect = lower value",1.02
same,normalized growth,"locus YOR144C, strain elg1, stronger effect = lower value",1.02
same,normalized growth,"locus YOR184W, strain ser1, stronger effect = lower value",1.02
same,normalized growth,"locus YOR265W, strain rbl2, stronger effect = lower value",0.999
same,normalized growth,"locus YOR270C, strain vph1, stronger effect = lower value",0.965
same,normalized growth,"locus YOR290C, strain snf2, stronger effect = lower value",0.955
same,normalized growth,"locus YOR316C, strain cot1, stronger effect = lower value",1.02
same,normalized growth,"locus YPL051W, strain arl3, stronger effect = lower value",0.98
same,normalized growth,"locus YPL078C, strain atp4, stronger effect = lower value",0.977
same,normalized growth,"locus YPL106C, strain sse1, stronger effect = lower value",0.997
same,normalized growth,"locus YPL240C, strain hsp82, stronger effect = lower value",0.982
same,normalized growth,"locus YPR119W, strain clb2, stronger effect = lower value",1.01
same,normalized growth,"locus YPR141C, strain kar3, stronger effect = lower value",1
same,normalized growth,"locus YPR163C, strain tif3, stronger effect = lower value",1.02
same,normalized growth,"locus YPR167C, strain met16, stronger effect = lower value",0.999
same,normalized growth,"strain wtn01, stronger effect = lower value",1.01
